The results in this text go back to article PMC7862700, “An all-to-all approach to the identification of sequence-specific readers for epigenetic DNA modifications on cytosine”.

Holding throughout (test): DAPPL (digital affinity profiling via proximity ligation, sequencing); 10 mM Tris-HCl pH 7.5, 50 mM NaCl, 1 mM DTT, 4% glycerol, room temperature, 30 min; GST-TFs on glutathione beads, 16-mer random dsDNA library, 0.1% formaldehyde crosslink after washing; high values mean tight binding
For experiment [1], the target named is T1, FEV (Homo sapiens, UniProt Q99581 1-238).
T1 sequence: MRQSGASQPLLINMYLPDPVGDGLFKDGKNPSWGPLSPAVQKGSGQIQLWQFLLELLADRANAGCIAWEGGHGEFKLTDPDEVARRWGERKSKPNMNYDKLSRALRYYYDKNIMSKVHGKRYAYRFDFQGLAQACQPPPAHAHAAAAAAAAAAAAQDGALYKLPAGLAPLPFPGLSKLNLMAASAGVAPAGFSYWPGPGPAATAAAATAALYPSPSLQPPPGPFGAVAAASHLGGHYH
The following applies: protein: recombinant; tags: N-terminal GST; dsDNA, one strand shown. In short, it runs like this: (§1)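 Binding signal is each hexamer's read frequency for a factor divided by its frequency in the tag-only sample. The factors were GST-fused human transcription factors from yeast, captured on glutathione beads, DNA-barcoded and pooled with that sample. Pools were incubated with 200 nmole of a random double-stranded 16-mer DNA library in Tris/NaCl/DTT/glycerol buffer at room temperature for 30 min, then washed, crosslinked with 0.1% formaldehyde, proximity-ligated with BsaI/T4 ligase (1 h, 37 °C), PCR-amplified and sequenced on an Illumina NextSeq500.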

The target of experiment [2] is ETV5 (Homo sapiens, UniProt P41161 1-510). Conditions: protein: recombinant; tags: N-terminal GST; dsDNA, one strand shown. In outline:
as §1

Experiment [3] deals with HSF1 (Homo sapiens, UniProt Q00613 1-529). Conditions: protein: recombinant; tags: N-terminal GST; chain copies: 3; dsDNA, one strand shown. In outline:
as §1

The target in experiment [4] is T2, SPIC (Homo sapiens, UniProt Q8N5J4 1-248).
T2 sequence: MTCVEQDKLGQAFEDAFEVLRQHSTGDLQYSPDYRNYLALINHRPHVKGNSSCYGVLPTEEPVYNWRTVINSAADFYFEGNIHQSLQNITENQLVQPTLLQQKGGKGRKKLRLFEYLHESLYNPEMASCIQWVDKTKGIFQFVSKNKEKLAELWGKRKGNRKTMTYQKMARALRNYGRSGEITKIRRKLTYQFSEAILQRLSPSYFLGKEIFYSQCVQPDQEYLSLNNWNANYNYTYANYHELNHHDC
Conditions: protein: recombinant; tags: N-terminal GST; dsDNA, one strand shown. In outline: as §1

The target in experiment [5] is ELF4 (Homo sapiens, UniProt Q99607 1-663). Conditions: protein: recombinant; tags: N-terminal GST; dsDNA, one strand shown. In short, it runs like this: as §1
Chain of ELF4 (Q99607 whole entry): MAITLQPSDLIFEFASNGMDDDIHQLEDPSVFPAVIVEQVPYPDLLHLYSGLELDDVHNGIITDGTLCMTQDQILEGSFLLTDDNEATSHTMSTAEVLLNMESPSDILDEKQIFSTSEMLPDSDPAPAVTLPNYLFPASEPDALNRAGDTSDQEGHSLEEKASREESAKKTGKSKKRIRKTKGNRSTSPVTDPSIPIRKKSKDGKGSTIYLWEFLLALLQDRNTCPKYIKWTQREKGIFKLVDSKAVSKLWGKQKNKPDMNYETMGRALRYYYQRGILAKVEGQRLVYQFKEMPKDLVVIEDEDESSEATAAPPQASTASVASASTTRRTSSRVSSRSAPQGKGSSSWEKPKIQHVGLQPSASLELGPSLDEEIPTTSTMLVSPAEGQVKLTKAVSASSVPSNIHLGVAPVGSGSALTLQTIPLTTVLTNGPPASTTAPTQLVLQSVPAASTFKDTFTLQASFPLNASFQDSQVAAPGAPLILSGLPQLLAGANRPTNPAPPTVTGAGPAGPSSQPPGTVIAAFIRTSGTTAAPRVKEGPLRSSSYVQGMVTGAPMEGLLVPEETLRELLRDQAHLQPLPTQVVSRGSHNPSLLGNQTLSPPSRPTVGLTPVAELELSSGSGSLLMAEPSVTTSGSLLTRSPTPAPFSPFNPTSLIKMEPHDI
Experiment [6] deals with T3, ELK4 (Homo sapiens, UniProt P28324-2 1-405).
T3 sequence: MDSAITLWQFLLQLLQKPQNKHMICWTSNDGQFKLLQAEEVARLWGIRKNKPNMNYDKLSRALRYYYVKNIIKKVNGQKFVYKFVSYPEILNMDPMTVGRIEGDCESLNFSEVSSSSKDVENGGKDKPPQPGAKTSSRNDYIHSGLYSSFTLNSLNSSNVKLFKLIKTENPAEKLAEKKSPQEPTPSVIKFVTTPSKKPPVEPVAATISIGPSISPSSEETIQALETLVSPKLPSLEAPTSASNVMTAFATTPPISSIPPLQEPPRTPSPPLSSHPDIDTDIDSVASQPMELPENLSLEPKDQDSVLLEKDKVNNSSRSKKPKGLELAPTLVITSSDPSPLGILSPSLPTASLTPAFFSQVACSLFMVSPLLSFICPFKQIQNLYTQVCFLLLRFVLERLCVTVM
Conditions: protein: recombinant; tags: N-terminal GST; dsDNA, one strand shown. In short, it runs like this: as §1

For experiment [7], the target named is T4, ETV2 (Homo sapiens, UniProt O00321 1-342).
T4 sequence: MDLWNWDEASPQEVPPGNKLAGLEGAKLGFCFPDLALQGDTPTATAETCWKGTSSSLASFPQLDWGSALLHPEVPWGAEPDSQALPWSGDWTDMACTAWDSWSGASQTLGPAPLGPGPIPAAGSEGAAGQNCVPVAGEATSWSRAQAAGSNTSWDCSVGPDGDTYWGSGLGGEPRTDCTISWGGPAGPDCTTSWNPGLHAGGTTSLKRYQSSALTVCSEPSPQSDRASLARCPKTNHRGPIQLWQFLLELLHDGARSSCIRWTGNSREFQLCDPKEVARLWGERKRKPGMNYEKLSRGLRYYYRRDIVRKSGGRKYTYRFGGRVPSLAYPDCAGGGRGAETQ
Conditions: protein: recombinant; tags: N-terminal GST; dsDNA, one strand shown. In short, it runs like this:
as §1

In experiment [8] the target is T5, ELF3 (Homo sapiens, UniProt P78545 1-371).
T5 sequence: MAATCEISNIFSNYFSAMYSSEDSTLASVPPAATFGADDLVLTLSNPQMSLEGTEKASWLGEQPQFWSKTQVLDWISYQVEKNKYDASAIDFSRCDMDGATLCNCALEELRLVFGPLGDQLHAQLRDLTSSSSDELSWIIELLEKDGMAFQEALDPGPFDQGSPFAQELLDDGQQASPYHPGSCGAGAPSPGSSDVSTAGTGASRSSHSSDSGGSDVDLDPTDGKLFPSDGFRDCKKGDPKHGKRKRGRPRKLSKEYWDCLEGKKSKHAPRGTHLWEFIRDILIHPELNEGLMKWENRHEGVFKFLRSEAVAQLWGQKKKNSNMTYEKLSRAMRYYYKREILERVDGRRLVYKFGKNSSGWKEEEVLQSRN
Conditions: protein: recombinant; tags: N-terminal GST; dsDNA, one strand shown. In short, it runs like this: as §1

Experiment [9] addresses CRX (Homo sapiens, UniProt O43186 1-299). The following applies: protein: recombinant; tags: N-terminal GST; dsDNA, one strand shown. In short, it runs like this: as §1
Experiment [10] concerns the target ETV1 (Homo sapiens, UniProt P50549 1-477). The following applies: protein: recombinant; tags: N-terminal GST; dsDNA, one strand shown. In short, it runs like this: as §1
Experiment [11] deals with T6, ERF (Homo sapiens, UniProt P50548 1-548).
T6 sequence: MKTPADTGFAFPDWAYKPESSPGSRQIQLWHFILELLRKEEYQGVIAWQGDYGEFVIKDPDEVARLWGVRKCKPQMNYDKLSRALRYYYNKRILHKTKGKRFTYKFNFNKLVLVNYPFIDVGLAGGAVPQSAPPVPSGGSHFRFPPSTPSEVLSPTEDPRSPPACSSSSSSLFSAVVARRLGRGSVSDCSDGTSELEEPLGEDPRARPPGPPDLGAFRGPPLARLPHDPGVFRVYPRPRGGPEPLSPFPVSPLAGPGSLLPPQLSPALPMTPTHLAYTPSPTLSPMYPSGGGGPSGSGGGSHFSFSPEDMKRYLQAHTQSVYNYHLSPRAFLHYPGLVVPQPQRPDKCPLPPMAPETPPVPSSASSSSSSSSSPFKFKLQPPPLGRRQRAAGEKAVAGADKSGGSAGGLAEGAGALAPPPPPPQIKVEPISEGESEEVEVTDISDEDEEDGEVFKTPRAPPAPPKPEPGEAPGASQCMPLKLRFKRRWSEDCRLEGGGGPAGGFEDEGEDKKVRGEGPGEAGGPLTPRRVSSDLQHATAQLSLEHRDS
Conditions: protein: recombinant; tags: N-terminal GST; dsDNA, one strand shown. In outline: as §1

Experiment [12] concerns the target T7, ETV3L (Homo sapiens, UniProt Q6ZN32 1-361).
T7 sequence: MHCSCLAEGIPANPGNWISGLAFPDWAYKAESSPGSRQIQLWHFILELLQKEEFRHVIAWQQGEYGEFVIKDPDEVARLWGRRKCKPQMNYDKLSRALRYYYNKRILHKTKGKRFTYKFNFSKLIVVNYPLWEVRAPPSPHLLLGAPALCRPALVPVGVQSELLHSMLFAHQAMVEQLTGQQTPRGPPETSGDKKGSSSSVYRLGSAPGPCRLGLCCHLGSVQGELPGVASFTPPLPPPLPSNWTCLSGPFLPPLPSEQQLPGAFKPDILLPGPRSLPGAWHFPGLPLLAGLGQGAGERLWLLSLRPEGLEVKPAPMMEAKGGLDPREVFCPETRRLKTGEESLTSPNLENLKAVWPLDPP
The following applies: protein: recombinant; tags: N-terminal GST; dsDNA, one strand shown. In short, it runs like this:
as §1

Experiment [13] deals with T8, ETS2 (Homo sapiens, UniProt P15036 1-469).
T8 sequence: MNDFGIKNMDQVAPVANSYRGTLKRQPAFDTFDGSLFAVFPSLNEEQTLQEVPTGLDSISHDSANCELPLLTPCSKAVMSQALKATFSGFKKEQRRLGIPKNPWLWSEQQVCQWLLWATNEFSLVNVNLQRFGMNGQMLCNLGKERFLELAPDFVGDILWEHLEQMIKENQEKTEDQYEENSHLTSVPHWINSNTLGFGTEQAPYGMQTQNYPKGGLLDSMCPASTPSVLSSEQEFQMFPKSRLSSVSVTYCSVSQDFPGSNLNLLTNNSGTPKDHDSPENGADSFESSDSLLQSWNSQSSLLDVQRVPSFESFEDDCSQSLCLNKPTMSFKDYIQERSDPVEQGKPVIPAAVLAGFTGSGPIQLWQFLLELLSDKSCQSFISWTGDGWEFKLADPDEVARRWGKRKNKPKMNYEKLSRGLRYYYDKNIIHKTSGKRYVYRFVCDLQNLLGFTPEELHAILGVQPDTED
The following applies: protein: recombinant; tags: N-terminal GST; dsDNA, one strand shown. In outline:
as §1

Experiment [14] has as its target T9, SPDEF (Homo sapiens, UniProt O95238 1-335).
T9 sequence: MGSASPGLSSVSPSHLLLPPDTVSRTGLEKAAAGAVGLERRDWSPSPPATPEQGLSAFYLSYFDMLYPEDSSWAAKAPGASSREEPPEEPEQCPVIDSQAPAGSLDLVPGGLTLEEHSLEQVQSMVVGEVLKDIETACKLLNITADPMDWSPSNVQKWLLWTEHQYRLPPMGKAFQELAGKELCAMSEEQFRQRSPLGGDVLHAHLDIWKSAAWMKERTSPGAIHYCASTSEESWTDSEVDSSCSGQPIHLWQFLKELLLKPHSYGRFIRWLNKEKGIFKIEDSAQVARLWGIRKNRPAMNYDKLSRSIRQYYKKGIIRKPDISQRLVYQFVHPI
Conditions: protein: recombinant; tags: N-terminal GST; dsDNA, one strand shown. In short, it runs like this:
as §1

For experiment [15], the target named is T10, ETV7 (Homo sapiens, UniProt Q9Y603 1-341).
T10 sequence: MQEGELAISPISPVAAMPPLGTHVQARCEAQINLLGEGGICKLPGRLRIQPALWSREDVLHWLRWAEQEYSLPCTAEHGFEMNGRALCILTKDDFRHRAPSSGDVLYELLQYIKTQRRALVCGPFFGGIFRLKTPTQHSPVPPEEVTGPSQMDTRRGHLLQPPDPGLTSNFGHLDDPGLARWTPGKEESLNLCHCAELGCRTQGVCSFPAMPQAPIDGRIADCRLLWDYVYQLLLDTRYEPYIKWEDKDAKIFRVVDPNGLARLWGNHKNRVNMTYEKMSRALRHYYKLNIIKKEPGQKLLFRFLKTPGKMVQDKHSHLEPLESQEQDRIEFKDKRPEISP
Conditions: protein: recombinant; tags: N-terminal GST; dsDNA, one strand shown. In short, it runs like this:
as §1

For experiment [16], the target named is T11, ELF5 (Homo sapiens, UniProt Q9UKW6-2 1-255).
T11 sequence: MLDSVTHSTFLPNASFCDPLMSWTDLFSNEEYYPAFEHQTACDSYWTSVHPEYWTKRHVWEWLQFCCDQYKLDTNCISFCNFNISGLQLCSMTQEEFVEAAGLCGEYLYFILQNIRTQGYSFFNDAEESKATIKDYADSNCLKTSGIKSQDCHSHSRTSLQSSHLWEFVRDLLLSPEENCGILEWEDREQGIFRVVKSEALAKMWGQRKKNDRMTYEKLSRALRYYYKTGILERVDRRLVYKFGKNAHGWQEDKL
The following applies: protein: recombinant; tags: N-terminal GST; dsDNA, one strand shown. In outline: as §1

The target of experiment [17] is T12, ETV3 (Homo sapiens, UniProt P41162-2 1-143).
T12 sequence: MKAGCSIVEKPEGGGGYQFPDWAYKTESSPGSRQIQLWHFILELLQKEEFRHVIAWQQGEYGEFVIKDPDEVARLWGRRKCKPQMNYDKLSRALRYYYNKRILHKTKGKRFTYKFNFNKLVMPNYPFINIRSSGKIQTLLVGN
The following applies: protein: recombinant; tags: N-terminal GST; dsDNA, one strand shown. In outline:
as §1

Experiment [18] deals with ETV6 (Homo sapiens, UniProt P41212 1-452). Conditions: protein: recombinant; tags: N-terminal GST; dsDNA, one strand shown. In outline: as §1
Chain of ETV6 (P41212 whole entry): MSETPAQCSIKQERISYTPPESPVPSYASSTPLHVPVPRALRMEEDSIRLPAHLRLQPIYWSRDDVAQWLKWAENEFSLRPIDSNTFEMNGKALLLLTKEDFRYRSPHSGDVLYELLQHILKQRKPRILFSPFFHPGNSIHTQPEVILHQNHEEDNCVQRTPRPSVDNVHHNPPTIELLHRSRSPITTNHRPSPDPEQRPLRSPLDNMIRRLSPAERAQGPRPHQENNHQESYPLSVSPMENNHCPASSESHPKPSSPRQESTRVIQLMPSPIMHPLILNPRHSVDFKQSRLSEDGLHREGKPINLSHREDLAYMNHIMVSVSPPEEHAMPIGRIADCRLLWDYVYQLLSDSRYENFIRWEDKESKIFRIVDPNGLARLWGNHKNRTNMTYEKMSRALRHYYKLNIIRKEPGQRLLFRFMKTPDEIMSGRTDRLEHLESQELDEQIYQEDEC

Chain of CRX (O43186 whole entry): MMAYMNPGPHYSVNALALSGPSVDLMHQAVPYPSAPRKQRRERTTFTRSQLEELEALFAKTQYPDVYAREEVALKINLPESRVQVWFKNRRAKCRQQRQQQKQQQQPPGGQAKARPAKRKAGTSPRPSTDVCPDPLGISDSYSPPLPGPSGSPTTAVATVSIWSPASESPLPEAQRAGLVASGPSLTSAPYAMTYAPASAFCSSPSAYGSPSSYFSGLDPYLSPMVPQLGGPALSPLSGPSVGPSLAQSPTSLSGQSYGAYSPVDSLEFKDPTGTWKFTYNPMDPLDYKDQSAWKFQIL
Chain of ETV5 (P41161 whole entry): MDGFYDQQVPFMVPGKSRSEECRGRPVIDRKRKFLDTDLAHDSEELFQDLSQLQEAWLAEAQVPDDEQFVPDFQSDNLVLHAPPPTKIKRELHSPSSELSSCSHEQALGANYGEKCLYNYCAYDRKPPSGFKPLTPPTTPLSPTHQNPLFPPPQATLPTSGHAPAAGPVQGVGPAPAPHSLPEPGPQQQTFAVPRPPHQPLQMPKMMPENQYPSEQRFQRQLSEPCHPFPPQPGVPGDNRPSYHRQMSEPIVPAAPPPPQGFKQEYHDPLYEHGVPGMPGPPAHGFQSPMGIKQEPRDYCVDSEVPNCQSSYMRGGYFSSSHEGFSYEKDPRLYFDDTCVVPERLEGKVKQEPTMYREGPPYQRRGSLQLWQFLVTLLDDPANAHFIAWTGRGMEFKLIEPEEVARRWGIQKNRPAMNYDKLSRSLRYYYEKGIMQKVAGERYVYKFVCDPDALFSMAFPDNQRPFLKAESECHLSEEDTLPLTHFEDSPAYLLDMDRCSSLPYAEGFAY
Chain of HSF1 (Q00613 whole entry): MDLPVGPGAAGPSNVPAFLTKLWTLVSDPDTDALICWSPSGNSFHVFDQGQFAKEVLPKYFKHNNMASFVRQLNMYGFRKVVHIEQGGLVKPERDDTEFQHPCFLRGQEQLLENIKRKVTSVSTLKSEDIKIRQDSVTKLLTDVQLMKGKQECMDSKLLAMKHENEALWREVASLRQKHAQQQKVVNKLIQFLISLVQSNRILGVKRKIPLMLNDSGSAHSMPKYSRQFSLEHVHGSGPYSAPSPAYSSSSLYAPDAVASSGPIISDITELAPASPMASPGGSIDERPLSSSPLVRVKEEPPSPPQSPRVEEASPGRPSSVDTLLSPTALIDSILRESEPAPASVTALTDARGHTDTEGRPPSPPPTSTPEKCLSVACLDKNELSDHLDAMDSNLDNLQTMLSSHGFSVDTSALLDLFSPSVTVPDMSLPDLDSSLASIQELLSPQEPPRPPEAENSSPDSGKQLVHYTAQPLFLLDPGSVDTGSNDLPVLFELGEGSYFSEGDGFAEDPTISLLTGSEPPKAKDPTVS
Chain of ETV1 (P50549 whole entry): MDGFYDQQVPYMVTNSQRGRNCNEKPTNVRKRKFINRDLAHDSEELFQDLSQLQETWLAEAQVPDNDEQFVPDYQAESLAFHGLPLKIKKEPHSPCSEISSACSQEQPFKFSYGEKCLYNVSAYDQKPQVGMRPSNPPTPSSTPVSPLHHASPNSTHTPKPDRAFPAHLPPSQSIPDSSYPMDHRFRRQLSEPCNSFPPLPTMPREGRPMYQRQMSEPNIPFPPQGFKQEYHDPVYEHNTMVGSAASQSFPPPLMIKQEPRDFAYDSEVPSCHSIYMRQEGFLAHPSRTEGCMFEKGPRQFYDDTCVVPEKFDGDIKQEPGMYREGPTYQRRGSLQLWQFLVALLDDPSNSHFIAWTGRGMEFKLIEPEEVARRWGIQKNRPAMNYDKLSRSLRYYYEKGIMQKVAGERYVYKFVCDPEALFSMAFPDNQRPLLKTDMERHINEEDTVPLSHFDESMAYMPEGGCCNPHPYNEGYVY

For the sequence CTGAAC, the binding signal is 1.35 fold enrichment (6-mer frequency, TF over GST control) in experiment [1]; 1.41 fold enrichment (6-mer frequency, TF over GST control) in [2]; 1.33 fold enrichment (6-mer frequency, TF over GST control) in experiment [3]; 1.31 fold enrichment (6-mer frequency, TF over GST control) in experiment [4]; 1.3 fold enrichment (6-mer frequency, TF over GST control) in [5]; 1.44 fold enrichment (6-mer frequency, TF over GST control) in experiment [6]. Besides, the binding signal in experiment [7] is 1.35 fold enrichment (6-mer frequency, TF over GST control); in experiment [8] it was 1.44 fold enrichment (6-mer frequency, TF over GST control); in experiment [9], 1.23 fold enrichment (6-mer frequency, TF over GST control); in [10] it was 1.43 fold enrichment (6-mer frequency, TF over GST control); in [11] it was 1.33 fold enrichment (6-mer frequency, TF over GST control); in experiment [12], 1.3 fold enrichment (6-mer frequency, TF over GST control). Further, the binding signal is 1.32 fold enrichment (6-mer frequency, TF over GST control) in [13]; 1.47 fold enrichment (6-mer frequency, TF over GST control) in [14]; 1.21 fold enrichment (6-mer frequency, TF over GST control) in experiment [15]; 1.41 fold enrichment (6-mer frequency, TF over GST control) in experiment [16]; 1.47 fold enrichment (6-mer frequency, TF over GST control) in [17]; 1.29 fold enrichment (6-mer frequency, TF over GST control) in [18].
